# Reference: the supplement of paper PMC4466140
# B1: unnamed (peptide)
# chain: RRGPAPPPPPRASRP
# B2: unnamed (peptide)
# chain: IRMPSNPALPKKLLN
# Biological target: AgAbp1
# Experiment: SPOT peptide array binding signal intensity (averaged, normalized) (arbitrary units (background-subtracted, floor 0; scale differs between SH3 domains)); higher = stronger binding of the SH3 domain to the peptide
# Outline: (§1)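 Binding signal refers to normalized, background-subtracted spot intensity averaged over replicates, expressed in arbitrary units that differ between domains. GST-fused SH3 domains from four yeast species were incubated at 10 μg/ml overnight at 4°C on cellulose membranes of synthetic 15-mer peptides with cysteines replaced by serines. Bound protein was detected with anti-GST antibody, an HRP anti-mouse secondary and luminol, and quantified with Genespotter.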
row,Binder,SPOT peptide array binding signal intensity
1,B1,181
2,B2,194

# Biological target: AgBbc1
# Experiment: as above
# Outline: as §1
row,Binder,SPOT peptide array binding signal intensity
1,B1,646
2,B2,40

# Biological target: AgBem1-D1
# Experiment: as above
# Outline: as §1
row,Binder,SPOT peptide array binding signal intensity
1,B1,410
2,B2,431

# Biological target: AgBzz1-D1
# Experiment: as above
# Outline: as §1
row,Binder,SPOT peptide array binding signal intensity
1,B1,582
2,B2,10

# Biological target: AgBzz1-D2
# Experiment: as above
# Outline: as §1
row,Binder,SPOT peptide array binding signal intensity
1,B1,164
2,B2,10

# Biological target: AgCyk3
# Experiment: as above
# Outline: as §1
row,Binder,SPOT peptide array binding signal intensity
1,B1,2
2,B2,1

# Biological target: AgFus1
# Experiment: as above
# Outline: as §1
row,Binder,SPOT peptide array binding signal intensity
1,B1,23
2,B2,806

# Biological target: AgHof1
# Experiment: as above
# Outline: as §1
row,Binder,SPOT peptide array binding signal intensity
1,B1,63.8
2,B2,59.5

# Biological target: AgHse1
# Experiment: as above
# Outline: as §1
row,Binder,SPOT peptide array binding signal intensity
1,B1,32.5
2,B2,367

# Biological target: AgLsb1
# Experiment: as above
# Outline: as §1
row,Binder,SPOT peptide array binding signal intensity
1,B1,80.2
2,B2,2.5

# Biological target: AgLsb4
# Experiment: as above
# Outline: as §1
row,Binder,SPOT peptide array binding signal intensity
1,B1,485
2,B2,21.5

# Biological target: AgMyo5
# Experiment: as above
# Outline: as §1
row,Binder,SPOT peptide array binding signal intensity
1,B1,89
2,B2,1.75

# Biological target: AgNbp2
# Experiment: as above
# Outline: as §1
row,Binder,SPOT peptide array binding signal intensity
1,B1,205
2,B2,308

# Biological target: AgRvs167
# Experiment: as above
# Outline: as §1
row,Binder,SPOT peptide array binding signal intensity
1,B1,339
2,B2,2.33

# Biological target: AgSho1
# Experiment: as above
# Outline: as §1
row,Binder,SPOT peptide array binding signal intensity
1,B1,13
2,B2,852

# Biological target: AgSla1-D1-D2
# Experiment: as above
# Outline: as §1
row,Binder,SPOT peptide array binding signal intensity
1,B1,21
2,B2,16

# Biological target: AgSla1-D3
# Experiment: as above
# Outline: as §1
row,Binder,SPOT peptide array binding signal intensity
1,B1,14
2,B2,7.5

# Biological target: CaAbp1-D1
# Experiment: as above
# Outline: as §1
row,Binder,SPOT peptide array binding signal intensity
1,B1,1290
2,B2,616

# Biological target: CaAbp1-D2
# Experiment: as above
# Outline: as §1
row,Binder,SPOT peptide array binding signal intensity
1,B1,281
2,B2,1080

# Biological target: CaBbc1
# Experiment: as above
# Outline: as §1
row,Binder,SPOT peptide array binding signal intensity
1,B1,1160
2,B2,126

# Biological target: CaBem1-D1
# Experiment: as above
# Outline: as §1
row,Binder,SPOT peptide array binding signal intensity
1,B1,1890
2,B2,444

# Biological target: CaBzz1-D1
# Experiment: as above
# Outline: as §1
row,Binder,SPOT peptide array binding signal intensity
1,B1,3450
2,B2,314

# Biological target: CaBzz1-D2
# Experiment: as above
# Outline: as §1
row,Binder,SPOT peptide array binding signal intensity
1,B1,2600
2,B2,247

# Biological target: CaCyk3
# Experiment: as above
# Outline: as §1
row,Binder,SPOT peptide array binding signal intensity
1,B1,216
2,B2,15

# Biological target: CaFus1
# Experiment: as above
# Outline: as §1
row,Binder,SPOT peptide array binding signal intensity
1,B1,124
2,B2,1400

# Biological target: CaHof1
# Experiment: as above
# Outline: as §1
row,Binder,SPOT peptide array binding signal intensity
1,B1,6.5
2,B2,≤ 0

# Biological target: CaHse1
# Experiment: as above
# Outline: as §1
row,Binder,SPOT peptide array binding signal intensity
1,B1,6.75
2,B2,504

# Biological target: CaLsb1
# Experiment: as above
# Outline: as §1
row,Binder,SPOT peptide array binding signal intensity
1,B1,0.75
2,B2,15.5

# Biological target: CaLsb4
# Experiment: as above
# Outline: as §1
row,Binder,SPOT peptide array binding signal intensity
1,B1,1000
2,B2,692

# Biological target: CaMyo5
# Experiment: as above
# Outline: as §1
row,Binder,SPOT peptide array binding signal intensity
1,B1,9
2,B2,97.5

# Biological target: CaNbp2
# Experiment: as above
# Outline: as §1
row,Binder,SPOT peptide array binding signal intensity
1,B1,209
2,B2,1060

# Biological target: CaRvs167
# Experiment: as above
# Outline: as §1
row,Binder,SPOT peptide array binding signal intensity
1,B1,805
2,B2,65.7

# Biological target: CaRvs167-3
# Experiment: as above
# Outline: as §1
row,Binder,SPOT peptide array binding signal intensity
1,B1,11
2,B2,3.5

# Biological target: CaSho1
# Experiment: as above
# Outline: as §1
row,Binder,SPOT peptide array binding signal intensity
1,B1,18.5
2,B2,2070

# Biological target: CaSla1-D1-D2
# Experiment: as above
# Outline: as §1
row,Binder,SPOT peptide array binding signal intensity
1,B1,2130
2,B2,476

# Biological target: CaSla1-D3
# Experiment: as above
# Outline: as §1
row,Binder,SPOT peptide array binding signal intensity
1,B1,143
2,B2,424

# Biological target: ScAbp1
# Experiment: as above
# Outline: as §1
row,Binder,SPOT peptide array binding signal intensity
1,B1,272
2,B2,104

# Biological target: ScBbc1
# Experiment: as above
# Outline: as §1
row,Binder,SPOT peptide array binding signal intensity
1,B1,150
2,B2,9.5

# Biological target: ScBem1-D1
# Experiment: as above
# Outline: as §1
row,Binder,SPOT peptide array binding signal intensity
1,B1,6
2,B2,2

# Biological target: ScBzz1-D1
# Experiment: as above
# Outline: as §1
row,Binder,SPOT peptide array binding signal intensity
1,B1,457
2,B2,17

# Biological target: ScBzz1-D2
# Experiment: as above
# Outline: as §1
row,Binder,SPOT peptide array binding signal intensity
1,B1,68.5
2,B2,29

# Biological target: ScCyk3
# Experiment: as above
# Outline: as §1
row,Binder,SPOT peptide array binding signal intensity
1,B1,16
2,B2,6

# Biological target: ScFus1
# Experiment: as above
# Outline: as §1
row,Binder,SPOT peptide array binding signal intensity
1,B1,12.5
2,B2,805

# Biological target: ScHof1
# Experiment: as above
# Outline: as §1
row,Binder,SPOT peptide array binding signal intensity
1,B1,12.2
2,B2,5.5

# Biological target: ScHse1
# Experiment: as above
# Outline: as §1
row,Binder,SPOT peptide array binding signal intensity
1,B1,28.5
2,B2,89.5

# Biological target: ScLsb1
# Experiment: as above
# Outline: as §1
row,Binder,SPOT peptide array binding signal intensity
1,B1,132
2,B2,102

# Biological target: ScLsb2
# Experiment: as above
# Outline: as §1
row,Binder,SPOT peptide array binding signal intensity
1,B1,54
2,B2,≤ 0

# Biological target: ScLsb3
# Experiment: as above
# Outline: as §1
row,Binder,SPOT peptide array binding signal intensity
1,B1,1380
2,B2,769

# Biological target: ScLsb4
# Experiment: as above
# Outline: as §1
row,Binder,SPOT peptide array binding signal intensity
1,B1,892
2,B2,296

# Biological target: ScMyo3
# Experiment: as above
# Outline: as §1
row,Binder,SPOT peptide array binding signal intensity
1,B1,160
2,B2,35.2

# Biological target: ScMyo5
# Experiment: as above
# Outline: as §1
row,Binder,SPOT peptide array binding signal intensity
1,B1,279
2,B2,2

# Biological target: ScNbp2
# Experiment: as above
# Outline: as §1
row,Binder,SPOT peptide array binding signal intensity
1,B1,158
2,B2,509

# Biological target: ScPex13
# Experiment: as above
# Outline: as §1
row,Binder,SPOT peptide array binding signal intensity
1,B1,1150
2,B2,195

# Biological target: ScRvs167
# Experiment: as above
# Outline: as §1
row,Binder,SPOT peptide array binding signal intensity
1,B1,2010
2,B2,32.5

# Biological target: ScSho1
# Experiment: as above
# Outline: as §1
row,Binder,SPOT peptide array binding signal intensity
1,B1,668
2,B2,1060

# Biological target: ScSla1-D1-D2
# Experiment: as above
# Outline: as §1
row,Binder,SPOT peptide array binding signal intensity
1,B1,4710
2,B2,544

# Biological target: ScSla1-D3
# Experiment: as above
# Outline: as §1
row,Binder,SPOT peptide array binding signal intensity
1,B1,8.25
2,B2,277

# Biological target: SpAbp1-D1
# Experiment: as above
# Outline: as §1
row,Binder,SPOT peptide array binding signal intensity
1,B1,726
2,B2,268

# Biological target: SpBbc1
# Experiment: as above
# Outline: as §1
row,Binder,SPOT peptide array binding signal intensity
1,B1,24
2,B2,5

# Biological target: SpBzz1-D1
# Experiment: as above
# Outline: as §1
row,Binder,SPOT peptide array binding signal intensity
1,B1,1820
2,B2,700

# Biological target: SpBzz1-D2
# Experiment: as above
# Outline: as §1
row,Binder,SPOT peptide array binding signal intensity
1,B2,41

# Biological target: SpCyk3
# Experiment: as above
# Outline: as §1
row,Binder,SPOT peptide array binding signal intensity
1,B2,4

# Biological target: SpHof1
# Experiment: as above
# Outline: as §1
row,Binder,SPOT peptide array binding signal intensity
1,B2,53.2

# Biological target: SpHof1-2
# Experiment: as above
# Outline: as §1
row,Binder,SPOT peptide array binding signal intensity
1,B2,30

# Biological target: SpHof1-3
# Experiment: as above
# Outline: as §1
row,Binder,SPOT peptide array binding signal intensity
1,B2,22.8

# Biological target: SpHse1
# Experiment: as above
# Outline: as §1
row,Binder,SPOT peptide array binding signal intensity
1,B2,294

# Biological target: SpLsb1
# Experiment: as above
# Outline: as §1
row,Binder,SPOT peptide array binding signal intensity
1,B2,16.8

# Biological target: SpLsb4
# Experiment: as above
# Outline: as §1
row,Binder,SPOT peptide array binding signal intensity
1,B2,1170

# Biological target: SpMyo1
# Experiment: as above
# Outline: as §1
row,Binder,SPOT peptide array binding signal intensity
1,B2,67.5

# Biological target: SpNbp2
# Experiment: as above
# Outline: as §1
row,Binder,SPOT peptide array binding signal intensity
1,B2,241

# Biological target: SpPex13
# Experiment: as above
# Outline: as §1
row,Binder,SPOT peptide array binding signal intensity
1,B2,136

# Biological target: SpRvs167
# Experiment: as above
# Outline: as §1
row,Binder,SPOT peptide array binding signal intensity
1,B2,107

# Biological target: SpSla1-D1-D2
# Experiment: as above
# Outline: as §1
row,Binder,SPOT peptide array binding signal intensity
1,B2,17.5

# Biological target: SpSla1-D3
# Experiment: as above
# Outline: as §1
row,Binder,SPOT peptide array binding signal intensity
1,B2,477
